{"source": "PubChem BioAssay (Tox21)", "note": "Values without a mark were called inactive. Activity calls are given as the source filed them. The call rests on the fitted dose curve; in most records, active means well fitted curve in the direction sought with a large enough effect in the repeat runs; inconclusive means weak or mixed curves; inactive means flat fitted curve, though single readings scatter. On the % scale 0 is the no-effect control and ±100 the full control effect; tags describe the fitted curve by direction and shape or compound fluorescence and quenching."}
{"test": "qHTS assay to test for compound auto fluorescence at 460 nm (blue) in HepG2 cell free culture (AID 720685); further: potency means the concentration at half of the fitted maximal effect", "settings": "Cell-free culture medium, blue autofluorescence 405/460 nm; series mostly up to 91.3 µM; fluorescence, % of fluorescent control: at the top concentration", "summary_of_the_method": "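Compound (23 nL) or DMSO pinned into cell-free MEM with 10% FBS; blue fluorescence read at 405/460 nm excitation/emission, expressed as auto-fluorescence equivalency to triamterene.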"}
{"smiles": "O=C(O)[C@H](O)[C@@H](O)[C@H](O[C@@H]1O[C@H](CO)[C@H](O)[C@H](O)[C@H]1O)[C@H](O)CO", "fluorescence, % of fluorescent control": "0.0634% [at 18.6 µM]"}
{"smiles": "Cc1c2ccccc2c(C)c2c1ccc1ccccc12", "Potency": "inactive"}
{"smiles": "NC[C@H]1O[C@H](O[C@H]2[C@H](O[C@@H]3O[C@H](CO)[C@@H](O)[C@H]3O)C(O)[C@H](N)C[C@@H]2N)[C@H](N)[C@@H](O)[C@@H]1O", "note": "(stereo partly specified)", "fluorescence, % of fluorescent control": "0.0653% [at 18.6 µM]"}
{"smiles": "CC(C)CCCCCOC(=O)CCS", "fluorescence, % of fluorescent control": "0.0965%"}
{"smiles": "COc1cc(/C=C/c2ccccc2)oc(=O)c1", "fluorescence, % of fluorescent control": "0.0161% [at 95.7 µM]"}
{"smiles": "CCCCC(CC)COC(=O)CCCCC(=O)OCc1ccccc1", "note": "(stereo unspecified)", "fluorescence, % of fluorescent control": "-0.111%"}
{"smiles": "CC(=O)c1ccc(C(C)=O)cc1", "fluorescence, % of fluorescent control": "0.0202% [at 95.7 µM]"}
{"smiles": "Cc1ccc(C(=O)O)cc1", "fluorescence, % of fluorescent control": "-0.0016% [at 95.7 µM]"}
{"smiles": "CCC(CC)(CC(=O)Nc1cccc(/C=C/c2nc(C3CCC3)cs2)c1)C(=O)O", "fluorescence, % of fluorescent control": "0.217% [at 46 µM]"}
{"smiles": "CCOC(=O)NNc1ccc(N(CC)CC(C)O)nn1", "note": "(stereo unspecified)", "fluorescence, % of fluorescent control": "0.113% [at 46 µM]"}
{"smiles": "C=CC(=O)Nc1cc2c(Nc3ccc(F)c(Cl)c3)ncnc2cc1OCCCN1CCOCC1", "fluorescence, % of fluorescent control": "0.667% [at 46 µM]"}
{"smiles": "CCN(CC)c1ccc2c(-c3ccc(S(=O)(=O)O)cc3S(=O)(=O)[O-])c3ccc(=[N+](CC)CC)cc-3oc2c1", "fluorescence, % of fluorescent control": "-0.191% [at 95.7 µM]"}
{"smiles": "c1ccsc1", "fluorescence, % of fluorescent control": "-0.0576%"}
{"smiles": "O=S(=O)(O)c1ccc(Nc2nc(Nc3ccc(/C=C/c4ccc(Nc5nc(Nc6ccc(S(=O)(=O)O)cc6)nc(N(CCO)CCO)n5)cc4S(=O)(=O)O)c(S(=O)(=O)O)c3)nc(N(CCO)CCO)n2)cc1", "Potency": "35.5 µM [fluorescent] (active)"}
{"smiles": "CC(C)(C)CC(C)(C)c1ccc(Nc2ccc(C(C)(C)CC(C)(C)C)cc2)cc1", "fluorescence, % of fluorescent control": "0.0515% [at 3.72 µM]"}
{"smiles": "CC(C)=CCC1=C(O)c2ccccc2C(=O)C1=O", "fluorescence, % of fluorescent control": "-0.491%"}
{"smiles": "ClCCl", "fluorescence, % of fluorescent control": "-0.305%"}
{"smiles": "CC(CO)Oc1ccccc1", "note": "(stereo unspecified)", "fluorescence, % of fluorescent control": "0.0302% [at 95.7 µM]"}
{"smiles": "C=C(CC)C(=O)c1ccc(OCC(=O)O)c(Cl)c1Cl", "Potency": "inactive"}
{"smiles": "CCC(COC(=O)CCS)(COC(=O)CCS)COC(=O)CCS", "fluorescence, % of fluorescent control": "0.0033%"}
{"smiles": "O=C(O)c1cccc(C(F)(F)F)c1", "fluorescence, % of fluorescent control": "-0.242%"}
{"smiles": "Nc1ccc(C(=O)O)c(O)c1", "fluorescence, % of fluorescent control": "-0.0101% [at 46 µM]"}
{"smiles": "C[C@H]1NCc2cc(-c3ccc4c(=O)c(C(=O)O)cn(C5CC5)c4c3OC(F)F)ccc21", "fluorescence, % of fluorescent control": "0.397% [at 46 µM]"}
{"smiles": "O=C(Oc1ccccc1)Oc1ccccc1", "fluorescence, % of fluorescent control": "0.0028%"}
{"smiles": "O=[N+]([O-])c1ccc(O)cc1C(F)(F)F", "fluorescence, % of fluorescent control": "-0.44%"}
{"smiles": "COC(=O)Nc1nc2ccc(C(=O)c3ccccc3)cc2[nH]1", "fluorescence, % of fluorescent control": "0.0166% [at 18.6 µM]"}
{"smiles": "O=C(O)c1cc(=O)c2ccccc2o1", "fluorescence, % of fluorescent control": "-0.0843% [at 46 µM]"}
{"smiles": "CCCCCCCC/C=C\\CCCCCCCCN", "fluorescence, % of fluorescent control": "0.0094% [at 46 µM]"}
{"test": "qHTS assay to test for compound auto fluorescence at 535 nm (green) in HepG2 cell free culture (AID 720686)", "settings": "Cell-free medium, green autofluorescence 485/535 nm; series mostly up to 91.3 µM; fluorescence, % of fluorescein control: at the top concentration"}
{"smiles": "O=C(O)[C@H](O)[C@@H](O)[C@H](O[C@@H]1O[C@H](CO)[C@H](O)[C@H](O)[C@H]1O)[C@H](O)CO", "fluorescence, % of fluorescein control": "-0.112% [at 18.6 µM]"}
{"smiles": "Cc1c2ccccc2c(C)c2c1ccc1ccccc12", "Potency": "inactive"}
{"smiles": "NC[C@H]1O[C@H](O[C@H]2[C@H](O[C@@H]3O[C@H](CO)[C@@H](O)[C@H]3O)C(O)[C@H](N)C[C@@H]2N)[C@H](N)[C@@H](O)[C@@H]1O", "note": "(stereo partly specified)", "fluorescence, % of fluorescein control": "-0.0227% [at 18.6 µM]"}
{"smiles": "O=C(O)Cc1ccccc1Nc1c(Cl)cccc1Cl", "Potency": "inactive"}
{"smiles": "CC(C)CCCCCOC(=O)CCS", "fluorescence, % of fluorescein control": "-0.0947%"}
{"smiles": "COc1cc(/C=C/c2ccccc2)oc(=O)c1", "fluorescence, % of fluorescein control": "0.0309% [at 95.7 µM]"}
{"smiles": "CCO[Si](OCC)(OCC)OCC", "fluorescence, % of fluorescein control": "-0.133% [at 95.7 µM]"}
{"smiles": "CCCCC(CC)COC(=O)CCCCC(=O)OCc1ccccc1", "note": "(stereo unspecified)", "fluorescence, % of fluorescein control": "0.102%"}
{"smiles": "NC(=S)NC(N)=S", "fluorescence, % of fluorescein control": "-0.0093%"}
{"smiles": "CC(=O)c1ccc(C(C)=O)cc1", "fluorescence, % of fluorescein control": "0.0389% [at 95.7 µM]"}
{"smiles": "Cc1ccc(C(=O)O)cc1", "fluorescence, % of fluorescein control": "-0.0299% [at 95.7 µM]"}
{"smiles": "CCC(CC)(CC(=O)Nc1cccc(/C=C/c2nc(C3CCC3)cs2)c1)C(=O)O", "fluorescence, % of fluorescein control": "-0.0074% [at 46 µM]"}
{"smiles": "CCOC(=O)NNc1ccc(N(CC)CC(C)O)nn1", "note": "(stereo unspecified)", "fluorescence, % of fluorescein control": "0.017% [at 46 µM]"}
{"smiles": "C=CC(=O)Nc1cc2c(Nc3ccc(F)c(Cl)c3)ncnc2cc1OCCCN1CCOCC1", "fluorescence, % of fluorescein control": "0.0982% [at 46 µM]"}
{"smiles": "CCN(CC)c1ccc2c(-c3ccc(S(=O)(=O)O)cc3S(=O)(=O)[O-])c3ccc(=[N+](CC)CC)cc-3oc2c1", "fluorescence, % of fluorescein control": "4.24% [at 95.7 µM]"}
{"smiles": "Cc1cccc2cccnc12", "fluorescence, % of fluorescein control": "-0.0062%"}
{"smiles": "c1ccsc1", "fluorescence, % of fluorescein control": "0.0166%"}
{"smiles": "CC(C)(C)CC(C)(C)c1ccc(Nc2ccc(C(C)(C)CC(C)(C)C)cc2)cc1", "fluorescence, % of fluorescein control": "0.0526% [at 3.72 µM]"}
{"smiles": "ClCCl", "fluorescence, % of fluorescein control": "-0.0678%"}
{"smiles": "CCCCNS(=O)(=O)c1ccc(C)cc1", "fluorescence, % of fluorescein control": "0.0157%"}
{"smiles": "C=C(CC)C(=O)c1ccc(OCC(=O)O)c(Cl)c1Cl", "Potency": "inactive"}
{"smiles": "CCC(COC(=O)CCS)(COC(=O)CCS)COC(=O)CCS", "fluorescence, % of fluorescein control": "0.0081%"}
{"smiles": "O=C(O)c1cccc(C(F)(F)F)c1", "fluorescence, % of fluorescein control": "-0.0598%"}
{"smiles": "O=C(O)CCN(C1(C(=O)NO)CCCC1)S(=O)(=O)c1ccc(Oc2ccc(F)cc2)cc1", "fluorescence, % of fluorescein control": "-0.0166%"}
{"smiles": "Nc1ccc(C(=O)O)c(O)c1", "fluorescence, % of fluorescein control": "0.0105% [at 46 µM]"}
{"smiles": "C[C@H]1NCc2cc(-c3ccc4c(=O)c(C(=O)O)cn(C5CC5)c4c3OC(F)F)ccc21", "fluorescence, % of fluorescein control": "0.0585% [at 46 µM]"}
{"smiles": "O=C(Oc1ccccc1)Oc1ccccc1", "fluorescence, % of fluorescein control": "-0.104%"}
{"smiles": "O=[N+]([O-])c1ccc(O)cc1C(F)(F)F", "fluorescence, % of fluorescein control": "-0.0484%"}
{"smiles": "COC(=O)Nc1nc2ccc(C(=O)c3ccccc3)cc2[nH]1", "fluorescence, % of fluorescein control": "0.0619% [at 18.6 µM]"}
{"smiles": "O=C(O)c1cc(=O)c2ccccc2o1", "fluorescence, % of fluorescein control": "0.0428% [at 46 µM]"}
{"smiles": "CC1=Nc2ccccc2C1(C)C", "fluorescence, % of fluorescein control": "0.114%"}
{"smiles": "CCCCCCCC/C=C\\CCCCCCCCN", "fluorescence, % of fluorescein control": "0.0229% [at 46 µM]"}
{"smiles": "CCCCC(CC)CN1CN(CC(CC)CCCC)CC(C)(N)C1", "note": "(stereo unspecified)", "fluorescence, % of fluorescein control": "-0.051% [at 18.6 µM]"}
